The values below come from PubChem BioAssay (Tox21).

Inconclusive results are not listed. More than one record can exist for a structure, and the calls need not agree. Activity calls are given as the source filed them. Unless noted, calls follow the shape of the dose curve; as a rule, active = well fitted curve in the direction sought with a large enough effect in the repeat runs; inconclusive = weak or mixed curves; inactive = no such curve, though single readings can be large; an effect the other way counts as inactive or inconclusive.

For test [1], the target named is Estrogen receptor (Homo sapiens) (UniProt P03372). Kind of test: qHTS assay to identify small molecule antagonists of the estrogen receptor alpha (ER-alpha) signaling pathway using the BG1 cell line in the presence of 0.1 nM 17-beta-estradiol (AID 1259244). Also: nearly all actives have a fitted effect of over 50% in size. A digest of the protocol: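 Estradiol at 0.1 nM (final) stimulates the endogenous ER-alpha of VM7Luc4E2 cells carrying an ERE-driven luciferase; compounds are co-incubated 22 h at 37C and luciferase output quantified by luminescence.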

Test [2] in a line: qHTS assay to identify small molecule HDAC inhibitors (AID 1259364).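 Also: wild-type HCT-116 cells with endogenous class I/II HDAC activity; top concentration of the series differs between compounds; nearly all actives have a fitted effect of over 45% in size.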 The procedure, abridged: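 Read-out: luminescence of HDAC-Glo I/II reagent, 30 min RT, reflecting class I/II deacetylase activity in whole HCT-116 cells pre-exposed 2 h to DMSO-dissolved compounds.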
In general terms: In qHTS, concentration-response curves come from the screen itself.

Test [3] is described as follows: qHTS assay to identify small molecule HDAC inhibitors - cell viability counter screen (AID 1259365). Also: series mostly up to about 92 µM; nearly all actives have a fitted effect of over 50% in size. The procedure, abridged: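 Wild-type HCT-116 cells, 1,500/well, cultured overnight, then compound-treated 2 h at 37 C. Viability measured as ATP luminescence with CellTiter-Glo after 30 min at room temperature.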
The nature of test [4]: qHTS assay to identify small molecule agonists of the sonic hedgehog signaling (Shh) pathway - cell viability counter screen (AID 1259366). Also: nearly all actives have a fitted effect of over 50% in size. A digest of the protocol:
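NIH/3T3-derived Gli1-Luc reporter cells, 2,000 per well, received compound after 4 h and were treated about 23 h at 37C. Viability measured in the same wells by CellTiter-Fluor fluorescence after 1 h.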

The nature of test [5]: qHTS assay to identify small molecule antagonists of the sonic hedgehog signaling (Shh) pathway - cell viability counter screen (AID 1259367). Also: nearly all actives have a fitted effect of over 55% in size. The procedure, abridged:
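NIH/3T3-derived Gli1-Luc reporter cells (2,000 per well) rested 4 hr at 37 C, then received DMSO compounds plus conditioned medium. After 23 hr of treatment, CellTiter-Fluor was added for 1 hr at 37C and fluorescence read.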

Test [6] can be described thus: qHTS assay to identify small molecule agonists of the sonic hedgehog signaling (Shh) pathway (AID 1259368; calls by dose curve;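 also: NIH/3T3-derived 3T3Gli1-Luc cells carrying a stable Gli1-driven firefly luciferase reporter; series mostly up to about 92 µM; nearly all actives have a fitted effect of over 15% in size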). The procedure, abridged:
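A Gli1 transcriptional response element controlled firefly luciferase in 3T3Gli1-Luc cells. Compounds and a positive control were added 4 hr after plating, and cells were incubated a further 24 hr at 37 C before luminescence detection.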

Test [7] is described as follows: qHTS assay to identify small molecule antagonists of the sonic hedgehog signaling (Shh) pathway (AID 1259369; calls by dose curve; also: nearly all actives have a fitted effect of over 45% in size; also: potency is read from the fitted curve at half-maximal effect). A digest of the protocol:
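For antagonist detection, the reporter line received test compounds together with conditioned medium, incubated 24hr at 37 C, 5% CO2, then luminescence was recorded following 30min room-temperature luciferase reagent incubation.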

Test [8] deals with Estrogen receptor beta (Homo sapiens) (UniProt Q92731). Kind of test: qHTS assay to identify small molecule agonists of the estrogen receptor beta (ER-beta) signaling pathway (AID 1259377; active = well fitted activation curve with a large enough effect in the signal ratio in the repeat runs, not every such curve was filed as active; the % refers to the signal ratio). A digest of the protocol:
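ER-beta-UAS-bla HEK293T cells in medium with 2% charcoal-stripped FBS were exposed to compounds for 16 h at 37C. Beta-lactamase reporter activity was read as fluorescence after 2 h with LiveBLAzer B/G FRET substrate at room temperature.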

A short description of test [9]: qHTS assay to identify small molecule agonists of the androgen receptor (AR) signaling pathway in the presence of an antagonist - cell viability counter screen (AID 1259379).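 Also: MDA-kb2 human breast cancer cells carrying an MMTV luciferase reporter; series mostly up to about 92 µM; nearly all actives have a fitted effect of over 25% in size.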 A digest of the protocol: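 Seed MDA-kb2 at 3,000 cells/well; incubate 5 hr, 37C, 0% CO2. Add nilutamide to 3.0uM final, then pin compounds at 15 concentrations. Incubate 16 hr. Add CellTiter-Fluor at 15 hr, read fluorescence after 1 hr.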

Test [10] in a line: qHTS assay to identify small molecule agonists of the estrogen receptor beta (ER-beta) signaling pathway - cell viability counter screen (AID 1259380). Also: nearly all actives have a fitted effect of over 30% in size. A digest of the protocol:
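CellTiter-Glo read, 30 min RT, same wells as bla assay; cells ER-beta-UAS-bla HEK293T; 16 hr compound, 37C; medium 2% charcoal-stripped FBS.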

A short description of test [11]: qHTS assay to identify small molecule antagonists of the estrogen receptor beta (ER-beta) signaling pathway - cell viability counter screen (AID 1259382). Also: series mostly up to about 92 µM; nearly all actives have a fitted effect of over 55% in size. A digest of the protocol: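 In this multiplexed counter screen, cells were seeded at 2,000 per well in medium with 2% charcoal-stripped FBS and incubated 6 hr before compound and 1nM final E2 were added. Sixteen hours later, ATP-based luminescence reported viability.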

Test [12] has as its target Estrogen receptor (Homo sapiens) (UniProt P03372). Nature of the test: qHTS assay to identify small molecule agonists of the estrogen receptor alpha (ER-alpha) signaling pathway in the presence of an antagonist (AID 1259383; calls by dose curve; also: top concentration of the series differs between compounds; nearly all actives have a fitted effect of over 15% in size). The procedure, abridged: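 Stably transfected VM7Luc4E2 reporter cells, kept 5 days in charcoal-stripped serum, received ICI-182,780 at 10.0nM final before compound addition. Following 22hr incubation at 37C and 5% CO2, luciferase signal was read by luminescence.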

A short description of test [13]: qHTS assay to identify small molecule agonists or antagonists of the thyroid stimulating hormone receptor (TSHR) signaling pathway - wild type cell line counter screen (AID 1259384; calls by dose curve). A digest of the protocol: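 Wild-type HEK293 cells were plated 18 h at 37 C/5% CO2, pin-dosed with compound plus Ro20-1724 medium, held 30 min at room temperature, then given cAMP-d2 and anti-cAMP-cryptate; fluorescence was read after 1 h. Fifteen concentrations, triplicate.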

Test [14] addresses Thyrotropin receptor (Homo sapiens) (UniProt P16473). Kind of test: qHTS assay to identify small molecule antagonists of the thyroid stimulating hormone receptor (TSHR) signaling pathway (AID 1259385; calls by dose curve; also: nearly all actives have a fitted effect of over 20% in size). A digest of the protocol:
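TSHR-HEK293 cells were plated and held 18 h at 37C/5% CO2, then given compound plus Ro20-1724 and stimulated with TSH at 1.5 ng/mL final. After 30 min at room temperature, cAMP was detected with cAMP-d2/anti-cAMP-cryptate (1 h) by fluorescence.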

A short description of test [15]: qHTS assay to identify small molecule agonists of the estrogen receptor alpha (ER-alpha) signaling pathway in the presence of an antagonist - cell viability counter screen (AID 1259386).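 Also: series mostly up to about 92 µM; cells exposed to compounds for 22 h at 37 °C before the viability read; nearly all actives have a fitted effect of over 30% in size.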 The procedure, abridged: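 Viability counter screen using VM7Luc4E2 (full-length ER-alpha, four ERE-luciferase). The cells were treated with compounds alongside ICI-182,780 10.0nM for 22hr, and live-cell protease fluorescence was quantified with CellTiter-Fluor.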

Test [16] addresses Progesterone receptor (Homo sapiens) (UniProt P06401). Nature of the test: qHTS assay to identify small molecule agonists of the progesterone receptor (PR) signaling pathway (AID 1346784; calls by dose curve; also: nearly all actives have a fitted effect of over 30% in size). The procedure, abridged: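 PR-UAS-bla HEK 293T cells (beta-lactamase reporter under UAS) in 2% charcoal-stripped FBS, dosed with 23 nL compound after 6 hr, incubated 16hr at 37C. LiveBLAzer B/G FRET substrate added, fluorescence read after 2 hours.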

Test [17] has the same target. Kind of test: qHTS assay to identify small molecule antagonists of the progesterone receptor (PR) signaling pathway (AID 1346795; active = well fitted inhibition curve with a large enough effect in the signal ratio in the repeat runs, not every such curve was filed as active; the % refers to the signal ratio). A digest of the protocol: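 PR-UAS-bla HEK293T cells with beta-lactamase reporter under UAS control, in 2% charcoal-stripped FBS, treated with compounds plus 1 nM promegestone (R5020, final) for 16 hr at 37C. Read-out: FRET beta-lactamase substrate fluorescence after 2 hr at room temperature.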

Test [18] is described as follows: qHTS assay to identify small molecule antagonists of the progesterone receptor (PR) signaling pathway - cell viability counter screen (AID 1346798). Also: series mostly up to about 92 µM; nearly all actives have a fitted effect of over 50% in size. A digest of the protocol:
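PR-UAS-bla HEK293T cells, 3,000/well in 2% charcoal-stripped FBS medium, dosed with compounds plus R5020 agonist and incubated 16 h at 37C. Viability then measured in the same wells by CellTiter-Glo luminescence after 30 min at RT.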

Test [19] addresses Estrogen receptor beta (Homo sapiens) (UniProt Q92731). Nature of the test: qHTS assay to identify small molecule antagonists of the estrogen receptor beta (ER-beta) signaling pathway (AID 1259378; active = well fitted inhibition curve with a large enough effect in the signal ratio in the repeat runs, not every such curve was filed as active; the % refers to the signal ratio). The procedure, abridged: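 ER-beta-UAS-bla HEK293T (GripTite) cells in 2% charcoal-stripped FBS medium were preincubated 6 hr at 37C, dosed with compound, then stimulated with 1 nM E2 (final) for 16 hr; beta-lactamase reporter read by B/G FRET fluorescence after 2 hr substrate loading.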

Estrogen receptor (Homo sapiens), sequence (P03372 whole entry, looked up): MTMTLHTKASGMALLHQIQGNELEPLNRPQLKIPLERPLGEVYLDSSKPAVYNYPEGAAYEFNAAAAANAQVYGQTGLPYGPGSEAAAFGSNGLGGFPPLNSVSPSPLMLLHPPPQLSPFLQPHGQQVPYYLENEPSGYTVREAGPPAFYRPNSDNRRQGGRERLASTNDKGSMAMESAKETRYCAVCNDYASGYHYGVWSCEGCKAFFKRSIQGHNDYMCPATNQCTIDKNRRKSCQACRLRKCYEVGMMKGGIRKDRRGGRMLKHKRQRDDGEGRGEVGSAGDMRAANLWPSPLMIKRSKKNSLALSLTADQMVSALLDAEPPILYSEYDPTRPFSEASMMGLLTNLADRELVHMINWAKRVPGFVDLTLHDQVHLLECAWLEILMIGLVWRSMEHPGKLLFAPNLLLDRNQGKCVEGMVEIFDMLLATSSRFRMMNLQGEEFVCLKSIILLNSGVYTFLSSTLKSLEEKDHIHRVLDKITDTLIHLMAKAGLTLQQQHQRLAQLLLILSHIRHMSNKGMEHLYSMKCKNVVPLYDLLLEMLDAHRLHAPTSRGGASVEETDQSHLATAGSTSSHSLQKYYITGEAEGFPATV
Thyrotropin receptor (Homo sapiens), sequence (P16473 whole entry, looked up): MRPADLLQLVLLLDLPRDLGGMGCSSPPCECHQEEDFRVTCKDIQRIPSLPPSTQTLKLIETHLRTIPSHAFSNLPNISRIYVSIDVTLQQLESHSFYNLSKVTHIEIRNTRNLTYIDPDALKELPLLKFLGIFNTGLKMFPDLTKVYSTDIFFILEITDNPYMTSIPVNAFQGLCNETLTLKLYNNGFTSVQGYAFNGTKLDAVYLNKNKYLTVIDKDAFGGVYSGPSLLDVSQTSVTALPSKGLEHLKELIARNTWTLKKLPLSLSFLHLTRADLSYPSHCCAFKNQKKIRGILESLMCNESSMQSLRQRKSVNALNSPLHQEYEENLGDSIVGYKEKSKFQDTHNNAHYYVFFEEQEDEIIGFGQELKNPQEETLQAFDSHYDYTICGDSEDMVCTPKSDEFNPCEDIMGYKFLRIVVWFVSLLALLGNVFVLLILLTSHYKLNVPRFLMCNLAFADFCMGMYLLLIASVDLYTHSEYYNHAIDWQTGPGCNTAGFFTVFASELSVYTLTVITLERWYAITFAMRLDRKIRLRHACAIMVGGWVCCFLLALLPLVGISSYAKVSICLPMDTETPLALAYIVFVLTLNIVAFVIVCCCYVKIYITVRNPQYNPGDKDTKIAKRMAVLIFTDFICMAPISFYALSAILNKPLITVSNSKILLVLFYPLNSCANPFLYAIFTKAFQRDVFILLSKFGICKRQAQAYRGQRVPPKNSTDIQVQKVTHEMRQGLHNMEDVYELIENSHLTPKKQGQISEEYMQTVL
Estrogen receptor beta (Homo sapiens), sequence (Q92731 whole entry, looked up): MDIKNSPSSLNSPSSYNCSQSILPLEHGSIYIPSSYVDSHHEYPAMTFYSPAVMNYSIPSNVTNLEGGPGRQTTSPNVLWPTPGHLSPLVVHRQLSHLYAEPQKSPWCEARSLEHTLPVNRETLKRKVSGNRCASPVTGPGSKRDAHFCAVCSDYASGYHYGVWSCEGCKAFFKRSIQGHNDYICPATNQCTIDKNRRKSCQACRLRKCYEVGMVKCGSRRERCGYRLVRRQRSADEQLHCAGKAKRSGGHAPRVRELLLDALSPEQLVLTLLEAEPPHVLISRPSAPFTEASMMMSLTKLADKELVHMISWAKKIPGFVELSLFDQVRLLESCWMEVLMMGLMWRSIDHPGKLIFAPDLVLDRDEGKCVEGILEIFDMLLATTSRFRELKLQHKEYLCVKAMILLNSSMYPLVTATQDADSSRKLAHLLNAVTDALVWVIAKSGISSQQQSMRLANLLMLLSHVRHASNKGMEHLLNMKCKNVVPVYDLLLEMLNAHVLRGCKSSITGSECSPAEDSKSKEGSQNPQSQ
Progesterone receptor (Homo sapiens), sequence (P06401 whole entry, looked up): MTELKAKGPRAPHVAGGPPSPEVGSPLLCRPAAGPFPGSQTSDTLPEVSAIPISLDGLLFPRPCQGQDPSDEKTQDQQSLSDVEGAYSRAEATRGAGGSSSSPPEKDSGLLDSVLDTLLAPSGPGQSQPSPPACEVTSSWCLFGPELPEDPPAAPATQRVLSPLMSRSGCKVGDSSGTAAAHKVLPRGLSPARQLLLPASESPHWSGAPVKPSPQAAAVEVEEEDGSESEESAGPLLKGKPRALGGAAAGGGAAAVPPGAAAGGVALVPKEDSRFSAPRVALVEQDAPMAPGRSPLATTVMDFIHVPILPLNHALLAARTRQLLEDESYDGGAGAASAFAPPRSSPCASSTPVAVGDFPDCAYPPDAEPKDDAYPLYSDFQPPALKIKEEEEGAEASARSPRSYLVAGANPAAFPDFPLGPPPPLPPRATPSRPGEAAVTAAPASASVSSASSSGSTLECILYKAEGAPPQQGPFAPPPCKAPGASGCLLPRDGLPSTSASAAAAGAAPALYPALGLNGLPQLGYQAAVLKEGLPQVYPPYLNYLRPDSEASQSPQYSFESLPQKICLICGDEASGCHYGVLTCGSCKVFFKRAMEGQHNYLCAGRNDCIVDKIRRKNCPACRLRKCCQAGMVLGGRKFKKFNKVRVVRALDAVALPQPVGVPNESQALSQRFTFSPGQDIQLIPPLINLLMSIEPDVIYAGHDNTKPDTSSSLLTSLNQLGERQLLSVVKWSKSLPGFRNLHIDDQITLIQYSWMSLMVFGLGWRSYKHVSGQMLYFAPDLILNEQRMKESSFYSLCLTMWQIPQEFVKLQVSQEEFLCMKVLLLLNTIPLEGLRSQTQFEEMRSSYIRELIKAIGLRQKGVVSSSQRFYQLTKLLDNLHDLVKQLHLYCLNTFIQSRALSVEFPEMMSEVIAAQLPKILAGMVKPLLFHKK

In the case of `Cc1ccc([N+](=O)[O-])cc1C`, the Potency entry in [1], in test [2], in [4], in test [5], in test [7] and in test [8] was “inactive” in each case. For the same compound, the Potency entry in test [10], in test [11], in test [12], in [14], in test [17] and in [18] was “inactive” in each case. Moreover, the call in test [3], in test [6], in [9], in test [13], in test [15] and in [16] was inactive.

On to `CN(C)CCO`, for which the Potency entry in test [1], in test [2], in test [4], in [5], in test [7] and in [8] was “inactive” in each case. Further, the Potency result in test [10], in test [11], in [12], in test [14], in test [17] and in test [18] was “inactive” throughout. In addition, the compound was called inactive in test [3], in test [6], in test [19], in test [9], in test [13] and in [15]. The compound was called inactive in test [16].

As to `Nc1c(Cl)c(Cl)nc(C(=O)O)c1Cl`, the Potency result in [1], in test [2], in test [4], in test [5], in [7] and in [8] was “inactive” each time. Moreover, the Potency result in test [10], in test [11], in test [12], in test [14], in test [17] and in test [18] was “inactive” each time. For the same compound, the compound was called inactive in test [3], in test [6], in test [19], in [9], in test [13] and in [15]. Further, the result in test [16] was inactive.

With `CCCN(CCC)N=O`, the Potency entry in test [1], in test [2], in test [4], in test [5], in test [7] and in [8] was “inactive” throughout. For the same compound, the Potency result in test [10], in test [11], in [12], in [14], in [17] and in test [18] was “inactive” throughout. Moreover, the call in [3], in test [6], in test [19], in [9], in [15] and in test [16] was inactive.

As for `C1CC2OC2CC1C1CO1` (configuration not stated), the Potency entry in [1], in [2], in test [4], in test [5], in test [7] and in [8] was “inactive” in each case. Moreover, the Potency entry in [10], in [11], in [12], in test [14], in test [17] and in [18] was “inactive” each time. Further, the outcome in test [3], in [6], in test [9], in test [13], in test [15] and in test [16] was inactive.

For the compound `ClCCBr`, the Potency result in test [1], in test [2], in test [4], in [5], in test [7] and in test [8] was “inactive” each time. Besides, the Potency entry in test [10], in test [11], in [12], in test [14], in test [17] and in test [18] was “inactive” throughout. Further, the compound was classed as inactive in test [3], in test [6], in test [9], in test [13], in [15] and in test [16].

Turning to `Clc1ccc(Cl)cc1`, the Potency result in test [1], in test [2], in test [4], in test [5], in test [8] and in test [10] was “inactive” in each case. The Potency result in test [11], in [12], in test [14], in test [17] and in [18] was “inactive” each time. In addition, the compound was classed as inactive in test [3], in [6], in test [9], in [13], in test [15] and in test [16]. Besides, the Potency in test [7] is 385 nM (active) and inactive.

On to `Cc1ccc(N)cc1Cl`, for which the Potency result in test [1], in test [2], in [4], in test [5], in [7] and in [8] was “inactive” throughout. Moreover, the Potency result in [10], in test [11], in test [12], in test [14], in [17] and in test [18] was “inactive” throughout. The result in [3], in test [6], in test [19], in test [9], in test [13] and in test [15] was inactive. Besides, the result in test [16] was inactive.
